Screening results deposited in PubChem by National Center for Advancing Translational Sciences (NCATS).
Shown are actives, neighbours in structure and some others; about 7.4% of the full set was active somewhere.
ELG1 genotoxic = induces genotoxicity in HEK293T cells with luciferase-tagged ELG1; actives 1.3% (n = 330,000); HEK293T ELG1-luciferase reporter, luminescence, 16 h; AID 504466; Potency, µM (doses to about 46 µM), without a hit: at the highest dose activity change, positive = activation, hits mostly activators; also: % of control where 0% means no effect; nearly all actives have a fitted effect of over 60% in size
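Screening used a luciferase reporter fused to human ELG1 in HEK293T cells. Luminescence was read on a CCD plate imager after 16 hr exposure and 30 min ONE-Glo incubation.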
SMN2 splice enh = increases expression of the SMN2 splice variant. actives 2.8% (n = 210,000). Potency, µM (top dose mostly 46.1 µM), for inactives: at the top dose activity change, positive = activation, usual class: activators. HEK293 SMN2-luciferase splicing reporter, luminescence, 30-36 h; also: % of control where 0% means no effect; nearly all actives have a fitted effect of over 55% in size
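qHTS luciferase splicing reporter: luminescence rises when SMN2 exon 7 is included in transfected HEK293 cells. Compound exposure lasted 30-36 h at 37C, with 4.5 mM final sodium butyrate as control, followed by a ONE-Glo read.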
Rab9 prom act = activates the Rab9 promoter; Huh7 Rab9 promoter-luciferase reporter, luminescence, 24 h; Potency, µM (titrated, usually from 9.22 µM), for the others: at the top dose activation, negative = inhibition, usual class: activators; actives 2.8% (n = 320,000); also: % of control where 0% means no effect; nearly all actives have a fitted effect of over 60% in size
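Rab9 promoter-driven luciferase in stably transfected Huh7 cells; 1500 cells/well rested 2 h, exposed to compound in DMSO for 24 h at 37 °C, 5% CO2. Luminescence read 10 min after adding luciferase reagent at ambient temperature.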
NPC1 prom act = NPC1 promoter activation; Huh7 NPC1 promoter luciferase reporter, 24 h; Potency, µM (highest dose often 9.22 µM), inactives show top-dose activation, hits mostly activators; actives 2.4% (n = 320,000); AID 485313; also: % of control where 0% means no effect; nearly all actives have a fitted effect of over 60% in size
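Luminescence read-out of NPC1 promoter-driven luciferase in stably transfected Huh7 cells; compounds delivered in DMSO and left 24 h at 37C, 5% CO2, qHTS titration format.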
FLuc counter = inhibits or activates purified firefly luciferase, miR-21 counter-screen; purified FLuc, Km substrates, luminescence inhibition; Potency, µM (doses to about 57.5 µM), for inactives: at the highest dose activity change, negative = inhibition, hits mostly inhibitors; AID 588342; actives 6.9% (n = 360,000);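 also: plate controls were vehicle for no effect and reference inhibitor for full effect; nearly all actives have a fitted effect of over 55% in size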
Target sequence (P08659 whole entry, looked up): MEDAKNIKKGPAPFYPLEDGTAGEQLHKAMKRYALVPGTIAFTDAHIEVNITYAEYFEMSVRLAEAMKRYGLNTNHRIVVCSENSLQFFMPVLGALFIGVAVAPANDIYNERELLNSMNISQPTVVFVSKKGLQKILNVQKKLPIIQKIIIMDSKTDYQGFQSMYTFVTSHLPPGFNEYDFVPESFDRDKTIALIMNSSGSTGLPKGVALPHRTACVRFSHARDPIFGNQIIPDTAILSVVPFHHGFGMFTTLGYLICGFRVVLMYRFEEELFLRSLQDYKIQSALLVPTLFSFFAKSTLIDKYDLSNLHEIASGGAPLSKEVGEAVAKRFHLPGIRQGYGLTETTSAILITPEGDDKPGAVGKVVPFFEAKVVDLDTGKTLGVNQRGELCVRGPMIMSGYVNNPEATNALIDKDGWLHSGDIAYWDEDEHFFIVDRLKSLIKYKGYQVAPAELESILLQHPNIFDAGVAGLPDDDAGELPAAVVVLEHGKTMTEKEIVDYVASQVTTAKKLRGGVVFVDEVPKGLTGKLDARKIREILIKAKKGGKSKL
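Biochemical qHTS of compounds, final roughly 60 µM downward over six points, against 10 nM purified firefly luciferase using Km concentrations of substrates (10 uM D-luciferin, 10 uM ATP) in Tris acetate pH 7.5 buffer; luminescence output.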
Starred values were filed as active, the others as inactive; ? = inconclusive; / = no result shown; [ ] = dose if it differs, or a comment. Calls follow the shape of the dose curve; as a rule, active = well fitted curve in the direction sought with a large enough effect; inconclusive = small, poorly fitted or top-dose-only effect, or another doubt; inactive = no such curve, though single readings can be large; an effect the other way counts as inactive or inconclusive. Potency is read from the fitted curve at half-maximal effect.

SMILES	ELG1 genotoxic	SMN2 splice enh	Rab9 prom act	NPC1 prom act	FLuc counter
CCN(CC)S(=O)(=O)c1cc(C(=O)Nc2ccccc2C(=O)O)ccc1OC	5%	10%	0%	16%	6µM*
COc1ccc(-c2cc(C(=O)N(C)CC(=O)Nc3cccc(F)c3)c3ccccc3n2)cc1	-12%	/	-4%	-1%	19µM*
CC(CNC(=O)c1ccc(Cn2c(=O)c3cccn3c3cccnc32)cc1)c1ccccc1 (stereo not given)	/	/	/	/	2%
Cc1nc2ccccc2oc1=O	/	10%	/	/	/
Cc1cccn2cc(-c3cccc(NC(=O)C(C)C)c3)nc12	/	?	/	/	11µM*
CCn1c(NCc2ccc(OC)c(OC)c2)nc2ccccc21	/	-39%	/	/	-6%
C[C@@](N)(Cc1ccc(O)c(O)c1)C(=O)O	/	1%	/	/	/
CNC(=S)N/N=C/C1=CCC2CC1C2(C)C (stereo not given)	0%	9%	-5%	-2%	9%
Cc1ccc(/C=N/NC(=O)c2ccccn2)o1	?	?	?	?	24µM*
O=C(O)CCC(=O)c1ccc2c(c1)OCCCO2	5%	15%	3%	-7%	-3%
COc1cc2c(C#N)c(N3CCCCC3)nc(N)c2c(N)n1	?	6%	12%	13%	4.8µM*
Cn1c(=O)c(=O)n(C)c2cc(S(=O)(=O)N3CCN(c4ccccc4)CC3)ccc21	/	-4%	/	/	-1%
O=C(O)c1ccc(Nc2nc3c(s2)CCCC3)cc1	?	0.63µM*	0.04µM*	-28%	0.3µM*
O=c1c2cc(F)ccc2sn1-c1ccccc1	-2%	/	1%	12%	?
CC1(C)CC(=O)C=C(NNC(=O)c2ccccc2O)C1	17%	18µM*	3.2µM*	?	0.85µM*
COc1ccc2c(c1)CC/C2=N\NC(=O)c1ccccc1	?	16µM*	?	?	12µM*
Cc1ccc(C(=O)Nc2nc(-c3nnn(-c4cccc(Cl)c4C)c3C)ns2)cc1C	/	/	/	/	-8%
Cc1noc(C)c1C(=O)N1CCC2(CCN(Cc3ccc(C#N)cc3)CC2)CC1	/	-36%	/	/	/
CC1CCN(C(=O)Cn2c(=O)n(CCCCCC(=O)NCc3ccccc3Cl)c(=O)c3sccc32)CC1	/	3%	/	/	-1%
CCc1ccc(NC(=O)Cn2c(=O)n(CCC(=O)NCCc3ccc(OC)c(OC)c3)c(=O)c3ccccc32)cc1	/	-6%	/	/	0%
CCc1ccccc1NS(=O)(=O)c1ccc2c(c1)OCC(C(=O)N1CCCC1)O2 (stereo not given)	/	/	/	/	2%
COc1cc(Nc2cc(C)nc3ncnn23)cc(OC)c1OC	?	14µM*	-2%	-1%	-1%
Cc1nc2nc(NC(=O)c3ccco3)nn2c(C)c1Cl	18µM*	/	3.2µM*	3.5µM*	?
O=C(N/N=C\c1cccc([N+](=O)[O-])c1O)C1COc2ccccc2O1 (stereo not given)	2%	15%	-5%	6%	19µM*
CCc1ccc(-c2nc3cc(NC(=O)c4ccc(C)c(C)c4)ccc3o2)cc1	/	-22%	/	/	-1%
SMILES	ELG1 genotoxic	SMN2 splice enh	Rab9 prom act	NPC1 prom act	FLuc counter
COc1ccc2c(c1)c1c(c(=O)n(Cc3ccccc3)c(=O)n1CC(=O)Nc1ccccc1F)n2C	/	/	/	/	-3%
CCOC(=O)c1[nH]c(C)c(C(=O)Nc2ccc3c(c2)OCCO3)c1C	12%	13%	10%	12%	?
CCCNC(=O)Cn1c(=O)n(CC2CCC(C(=O)NC)CC2)c(=O)c2sccc21 (stereo not given)	/	/	/	/	3%
COC(=O)CSc1nc2cc(OC)ccc2cc1C#N	1.5µM*	/	1.4µM*	1.4µM*	9.5µM*
O=C(OC1Cc2c(O)cc(O)cc2OC1c1cc(O)c(O)c(O)c1-c1c(C2Oc3cc(O)cc(O)c3CC2OC(=O)c2cc(O)c(O)c(O)c2)cc(O)c(O)c1O)c1cc(O)c(O)c(O)c1 (stereo not given)	/	8%	/	/	/
O=C(Nc1ccc2c(c1)OCO2)O[C@@H]1C[C@H]2CCC(=O)N3CC[C@@H](C1)[C@@H]23	-4%	/	8%	3%	-2%
Cc1ccc(CSc2nnc(NC(=O)C3=COCCO3)s2)cc1	9%	/	3%	10%	27µM*
Cc1ccc(/C=N/Nc2nc(C(C)(C)C)cs2)o1	?	13µM*	?	?	13µM*
Nc1nc(COc2ccc3ccccc3c2)cs1	/	30%	/	/	12µM*
O=C(Nc1ccc2oc(-c3ccccc3Cl)nc2c1)c1ncn[nH]1	8.2µM*	10µM*	3.5µM*	1.4µM*	3µM*
Cc1cc(C(=O)N/N=C/c2c(C)nn(-c3ccccc3)c2Cl)n[nH]1	?	/	?	29%	7.6µM*
CC(C)C1O[C@H](/C=C\c2ccccc2)OCC1(C)C (stereo not given in full)	/	-11%[9.22 µM]	/	/	/
CCN(CC)c1ccc2c(C)c(-c3ccc(N)cc3)c(=O)oc2c1	6%	?	24%	23%	24µM*
O=C(Cn1nnc(-c2ccc(N3CCOCC3)cc2)n1)OC1CCCCC1	-3%	-26%	3%	-6%	12µM*
CC(C)c1c(C(=O)N/N=C/c2ccc3c(c2)OCO3)nnn1-c1nonc1N	2%	/	12%	1%	9.5µM*
O=[N+]([O-])c1cccc(-c2noc(-c3ccco3)n2)c1	?	/	2.5µM*	3.5µM*	9.5µM*
CCCc1nc2ccccc2c(=O)n1/N=C/c1ccc(O)cc1	-5%	-6%	?	2%	2%
COc1ccc2c(c1)C(=O)[C@@H](OC(=O)N[C@H]1CCCc3ccccc31)[C@H](c1ccc(OC)c(Br)c1)O2	/	-7%	/	/	/
CCN(C(=O)c1cc2cc3ccc(C)cc3nc2o1)c1ccc(OC)cc1	15%	-35%	-3%	2%	?
CCc1ccc(N(CC)C(=O)Cn2c(=O)oc3ccccc32)cc1	/	3%	/	/	-1%
C=CCn1c(-c2ccc(OC)cc2)csc1=Nc1c(C)n(C)n(-c2ccccc2)c1=O	-16%	-19%	0%	1%	2%
Cc1ccc(-c2nn(-c3ccc(F)cc3)cc2C(=O)NCCCN2CCCC2=O)cc1	-7%	/	3%	1%	11µM*
O=C(OCC1OC(n2ncc(=O)[nH]c2=O)C(OC(=O)c2ccccc2)C1OC(=O)c1ccccc1)c1ccccc1 (stereo not given)	1%	/	0%	-3%	8%
CN(C)S(=O)(=O)c1ccc(C(=O)Nc2ccc3c(c2)CCC3)cc1	7%	/	?	?	19µM*
S=C(Nc1ccccc1)Nc1ccc(OCc2ccccc2)cc1	1%	-11%	7%	-3%	3%
COc1cc(N)c(Cl)cc1C(=O)OCC(=O)N1CCc2ccccc21	1%	/	-5%	2%	2%
COc1ccc(OC)c(NC(=O)CSc2nccn2Cc2ccco2)c1	5%	/	2%	4%	15µM*
